These results are taken from PubChem BioAssay.

Active and inactive are the calls of the source. Unless noted, the rule behind the calls is not given here.

The nature of test [1]: compounds binding Alexa647 anti-His antibody – biochemical, small-molecule microarray, 635 nm fluorescence, artefact control for SMM control protein annotation, primary screen (AID 1128).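 Note: score merges feature fluorescence with signal-to-noise for each printed compound spot.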 The conditions noted are these: higher = more signal.
Test [2] concerns Human papillomavirus type 1a E7 protein (residues 1-88). Nature of the test: HPV1a E7 small-molecule binders, primary screen, biochemical, small-molecule microarray, residues 1-88, 635 nm (AID 1129). The conditions noted are these: small-molecule microarray binding, fluorescence 635 nm; higher = more signal.
Test [3] deals with Focal adhesion kinase 1 (Homo sapiens) (UniProt Q05397). The test can be described thus: PTK2 protein binding on printed compound slides – biochemical, small-molecule microarray, 635/667 nm fluorescence, BSA, DTT, primary screen (AID 1130).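 Note: composite of spot emission at 667 nm and signal to noise over triplicate slides.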 The conditions noted are these: 635 nm fluorescence, higher = more signal.
In test [4] the test system is Fibrinogen (Alexa647-labelled). The test can be described thus: Alexa647-fibrinogen binding to printed small molecules – biochemical, small-molecule microarray, 635/667 nm fluorescence, artefact control for SMM control-protein annotation, profiling panel (AID 1131).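 Note: z-score merges 667 nm fluorescence with per-spot signal-to-noise over triplicate slides.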 Conditions: fibrinogen-A647 binding fluorescence, higher = more signal.
Test [5] addresses Follistatin (Homo sapiens) (UniProt P19883). The test can be described thus: FST protein binding to printed compounds – biochemical, small-molecule microarray, 635/667 nm fluorescence, primary screen (AID 1132). Conditions: 635 nm fluorescence, higher = more signal.
In test [6] the target is Fibroblast growth factor 2 (Homo sapiens) (UniProt P09038). The test can be described thus: basic fibroblast growth factor binding to printed compounds – biochemical, small-molecule microarray, 635/667 nm fluorescence, primary screen (AID 1133). The conditions noted are these: FGF2, fluorescence 635/667, higher = more signal.
Test [7] can be described thus: JC-1 mitochondrial potential readout, lung cancer cells – cell-based, A549, JC-1 fluorescence, basal, 24 h, 100 nL, profiling panel (AID 1138).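 Note: A549 lung adenocarcinoma cells under basal conditions with no added stimulus; test concentration not given here.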 The conditions noted are these: higher = more signal.
The next test deals with Lefty1. Nature of the test: Lefty1 protein binding to printed compounds – biochemical, small-molecule microarray, 635/667 nm fluorescence, primary screen (AID 1139). Conditions: fluorescence 635/667, higher = more signal.
The test system of test [8] is wheat germ agglutinin (Triticum aestivum), Alexa647-labelled. Nature of the test: Alexa647-WGA lectin binding to printed small molecules – biochemical, small-molecule microarray, 635/667 nm fluorescence, artefact control for SMM control-protein annotation, profiling panel (AID 1140).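 Note: score merges 667 nm feature emission with signal to noise over triplicate slides.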 Conditions: WGA-A647 binding, 635 nm fluorescence, higher = more signal.
Test [9] addresses Luciferin 4-monooxygenase (Photinus pyralis) (UniProt P08659). Nature of the test: inhibition of purified Photinus pyralis luciferase – biochemical, luminescence, purified enzyme, 2006 set, primary screen (AID 1141).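 Note: cell-free assay with purified firefly luciferase at 100 ng per well in PBS; test concentration not given here.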 Conditions: purified firefly luciferase, SteadyGlo luminescence, 30 min; higher = more signal, called active from +8 up or from −8 down.
The subject of test [10] is Wnt5a (protein binding on small-molecule microarray). Nature of the test: small molecules binding Wnt5a protein – biophysical, small-molecule microarray, 635/667 nm fluorescence, primary screen (AID 1142).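 Note: fluorescence read at 667 nm with signal to noise per printed feature.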 Conditions: 635 nm fluorescence, higher = more signal.
Test [11] in a line: ATP-based viability of Huh7 replicon cells – cell-based, CellTiter-Glo luminescence, basal, 48 h, cytotoxicity control for HCV replication inhibitor project, primary screen (AID 1143).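 Note: Huh7 hepatoma cells carrying a hepatitis C replication reporter with no stimulus; test concentration not given here.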 The conditions noted are these: higher = more signal, called active from +8 up or from −8 down. A general note: Replicon systems follow genome replication, usually without infectious particles.
The nature of test [12]: Pseudomonas biofilm growth suppression – PAO1 strain, BacTiter-Glo luminescence, LB-PBS, primary screen (AID 1144). Conditions: P. aeruginosa PAO1 biofilm, 12 h, higher = more signal.
Test [13] can be described thus: basal CRE-LacZ reporter activity in PC12 – cell-based, unstimulated, primary screen (AID 1145). Conditions: no forskolin, luminescence, 4.5 h, higher = more signal, called active from +8 up or from −8 down.
Test [14] can be described thus: forskolin-driven CRE-LacZ activity in PC12 – cell-based, CRE-LacZ reporter, forskolin-stimulated, primary screen (AID 1146).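 Note: PC12 cells with 6xCRE LacZ reporter stimulated by forskolin 10 µM; beta-galactosidase reporter signal reflecting CREB driven transcription.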 The conditions noted are these: luminescence, 4.5 h, higher = more signal, called active from +8 up or from −8 down.
Test [15] concerns the target Streptavidin (Streptomyces avidinii) (UniProt P22629). The test can be described thus: compounds binding control protein streptavidin – biophysical, small-molecule microarray, 635/667 nm fluorescence, artefact control for SMM compound annotation, primary screen (AID 1147).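 Note: signal reflects streptavidin binding to arrayed compounds as a control protein.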 The conditions noted are these: higher = more signal.
The nature of test [16]: probe aInhba binding on compound microarray – biochemical, small-molecule microarray, 635/667 nm fluorescence, primary screen (AID 1148).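 Note: score merges 667nm spot fluorescence with signal-to-noise for antibody binding to printed compounds.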 Conditions: higher = more signal.
Test [17] deals with Torsin-1A (Homo sapiens) (UniProt O14656). The test can be described thus: TOR1A wild-type binding on microarray – cell lysate, small-molecule microarray, lysate, 635/667 nm, primary screen (AID 1149). The conditions noted are these: COS7 hTOR1A-WT lysate, 635 nm fluorescence, higher = more signal.
Test [18] has the same target. Nature of the test: torsin A mutant lysate binding on microarrays – cell lysate, small-molecule microarray, COS7 lysate, 635/667 nm fluorescence, primary screen (AID 1150).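 Note: score pools 667 nm emission and signal to noise measuring lysate protein binding.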 The conditions noted are these: COS7 hTOR1A mutant lysate, 635 nm fluorescence, higher = more signal.
Test [19] relates to Sonic hedgehog protein (Shh). Nature of the test: Sonic hedgehog microarray binding compounds – biochemical, small-molecule microarray, 635/667 nm fluorescence, primary screen (AID 1151).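 Note: Shh protein binding to compounds spotted on small-molecule microarray slides; score combines spot fluorescence intensity with signal-to-noise across triplicate slides.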 Conditions: 635 nm fluorescence, higher = more signal.

Streptavidin (Streptomyces avidinii), sequence (P22629 whole entry, looked up): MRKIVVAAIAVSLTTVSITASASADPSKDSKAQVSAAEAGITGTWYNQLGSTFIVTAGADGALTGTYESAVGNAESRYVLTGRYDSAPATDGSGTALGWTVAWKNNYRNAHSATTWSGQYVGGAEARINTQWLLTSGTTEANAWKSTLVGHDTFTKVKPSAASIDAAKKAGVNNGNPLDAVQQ
Luciferin 4-monooxygenase (Photinus pyralis), sequence (P08659 whole entry, looked up): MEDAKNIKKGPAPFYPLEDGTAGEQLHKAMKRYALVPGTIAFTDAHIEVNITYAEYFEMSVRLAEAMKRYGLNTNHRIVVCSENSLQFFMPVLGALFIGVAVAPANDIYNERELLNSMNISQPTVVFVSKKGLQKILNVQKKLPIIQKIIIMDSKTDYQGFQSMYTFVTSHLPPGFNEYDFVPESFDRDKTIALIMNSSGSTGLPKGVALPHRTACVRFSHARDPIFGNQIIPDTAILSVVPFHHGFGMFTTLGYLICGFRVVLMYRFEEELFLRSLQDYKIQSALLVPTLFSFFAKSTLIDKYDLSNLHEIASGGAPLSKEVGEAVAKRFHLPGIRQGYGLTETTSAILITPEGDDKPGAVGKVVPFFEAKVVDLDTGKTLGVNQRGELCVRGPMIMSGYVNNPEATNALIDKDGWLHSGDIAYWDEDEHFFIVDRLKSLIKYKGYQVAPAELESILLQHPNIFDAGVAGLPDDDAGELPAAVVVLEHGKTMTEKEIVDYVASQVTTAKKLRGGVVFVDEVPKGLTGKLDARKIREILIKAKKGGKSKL
Focal adhesion kinase 1 (Homo sapiens), sequence (Q05397 whole entry, looked up): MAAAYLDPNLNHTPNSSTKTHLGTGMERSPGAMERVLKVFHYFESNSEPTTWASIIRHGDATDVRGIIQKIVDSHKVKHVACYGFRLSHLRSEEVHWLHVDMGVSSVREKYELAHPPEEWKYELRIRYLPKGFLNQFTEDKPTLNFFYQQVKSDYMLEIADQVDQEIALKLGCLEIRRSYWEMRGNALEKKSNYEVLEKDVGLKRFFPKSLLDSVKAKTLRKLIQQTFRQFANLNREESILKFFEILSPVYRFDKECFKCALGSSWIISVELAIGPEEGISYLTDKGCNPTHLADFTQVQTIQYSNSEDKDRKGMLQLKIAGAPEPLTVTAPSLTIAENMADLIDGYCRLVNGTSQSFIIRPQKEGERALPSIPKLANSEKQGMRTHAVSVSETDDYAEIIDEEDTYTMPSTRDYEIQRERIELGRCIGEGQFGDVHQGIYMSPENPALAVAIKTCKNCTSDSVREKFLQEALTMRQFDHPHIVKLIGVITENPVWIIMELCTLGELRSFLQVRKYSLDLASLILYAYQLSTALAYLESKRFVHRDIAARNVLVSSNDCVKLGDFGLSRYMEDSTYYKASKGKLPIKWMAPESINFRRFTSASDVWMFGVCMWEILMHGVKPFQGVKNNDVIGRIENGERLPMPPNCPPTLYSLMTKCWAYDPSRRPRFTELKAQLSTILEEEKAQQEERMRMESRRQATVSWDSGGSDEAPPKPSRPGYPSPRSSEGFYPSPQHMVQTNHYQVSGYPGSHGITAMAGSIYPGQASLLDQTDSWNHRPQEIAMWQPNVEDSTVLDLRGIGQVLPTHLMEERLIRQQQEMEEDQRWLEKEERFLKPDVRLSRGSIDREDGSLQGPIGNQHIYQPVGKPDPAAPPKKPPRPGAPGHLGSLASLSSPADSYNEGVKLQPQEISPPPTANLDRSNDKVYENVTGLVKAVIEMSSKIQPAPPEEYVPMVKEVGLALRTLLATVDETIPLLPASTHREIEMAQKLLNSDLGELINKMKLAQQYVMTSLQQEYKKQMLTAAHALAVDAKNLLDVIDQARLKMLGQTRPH
Fibroblast growth factor 2 (Homo sapiens), sequence (P09038 whole entry, looked up): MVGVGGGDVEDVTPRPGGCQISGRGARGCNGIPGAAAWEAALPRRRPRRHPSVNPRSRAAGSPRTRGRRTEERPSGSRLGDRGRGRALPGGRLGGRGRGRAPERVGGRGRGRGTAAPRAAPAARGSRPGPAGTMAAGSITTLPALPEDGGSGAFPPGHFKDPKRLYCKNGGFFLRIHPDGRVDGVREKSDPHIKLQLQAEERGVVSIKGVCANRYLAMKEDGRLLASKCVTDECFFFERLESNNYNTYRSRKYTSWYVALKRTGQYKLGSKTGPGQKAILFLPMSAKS
Torsin-1A (Homo sapiens), sequence (O14656 whole entry, looked up): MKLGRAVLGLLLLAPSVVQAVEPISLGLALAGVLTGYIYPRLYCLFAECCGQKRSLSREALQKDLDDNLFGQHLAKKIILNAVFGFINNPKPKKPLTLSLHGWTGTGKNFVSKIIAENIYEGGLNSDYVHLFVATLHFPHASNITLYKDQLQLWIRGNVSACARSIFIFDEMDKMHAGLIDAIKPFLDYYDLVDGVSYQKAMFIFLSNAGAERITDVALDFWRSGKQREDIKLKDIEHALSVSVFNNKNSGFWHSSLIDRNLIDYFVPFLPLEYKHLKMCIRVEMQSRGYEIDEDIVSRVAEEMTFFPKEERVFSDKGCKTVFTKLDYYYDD
Follistatin (Homo sapiens), sequence (P19883 whole entry, looked up): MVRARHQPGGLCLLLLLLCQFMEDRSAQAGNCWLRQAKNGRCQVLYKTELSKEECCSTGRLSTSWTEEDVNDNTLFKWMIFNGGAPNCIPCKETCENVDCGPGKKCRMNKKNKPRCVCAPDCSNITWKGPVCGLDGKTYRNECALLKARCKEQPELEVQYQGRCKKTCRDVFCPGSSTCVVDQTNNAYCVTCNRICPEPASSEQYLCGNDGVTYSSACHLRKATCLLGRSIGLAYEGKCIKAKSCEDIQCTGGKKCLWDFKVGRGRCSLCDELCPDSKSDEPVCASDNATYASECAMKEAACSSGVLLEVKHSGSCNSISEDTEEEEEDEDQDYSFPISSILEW

Take `Cc1ccc(S[C@]2(C(=O)NCC(C)C)CC(=O)N(C3Cc4ccccc4C3)[C@@H]2c2ccc(CO)cc2I)cc1`: the composite z-score is -0.258 in test [1]; 0.27 in [2]; -0.199 in [3]; -1.13 in [4]; -0.615 in test [5]; -1.02 in test [6]. For the same compound, the composite z-score in the test on Lefty1 is -1.38; in test [8], -0.463; in test [10] it was -0.305; in test [15], -1.21; in test [16], -0.182; with Torsin-1A (Homo sapiens) [17], -0.284. Moreover, the figures for the composite z-score (in the test with Torsin-1A (Homo sapiens) [18]; in test [19]) were -0.183 and -0.51, respectively. Besides, the z-score in [7] was -0.244; in test [9], -0.063 (inactive); in [11], -0.552 (inactive); in test [12], 0.491 (inactive); in test [13], 0.389 (inactive); in test [14] it was 1.42 (inactive).

For the compound `Cc1ccc(S[C@]2(C(=O)NC(C)C)CC(=O)N(Cc3ccccc3Cl)[C@@H]2c2ccc(CO)cc2)cc1`, the composite z-score in test [1] is 0.568; in test [2], 0.424; in test [3], -0.092; in test [4], 0.54; in [5], -0.568; in test [6], -1.27. Also, the composite z-score in the test on Lefty1 was -1.56; in test [8], 0.762; in [10], -0.323; in test [15] it was -1.03; in test [16] it was -0.149; with Torsin-1A (Homo sapiens) [17], -2.93. Moreover, the figures for the composite z-score (in the test with Torsin-1A (Homo sapiens) [18]; in test [19]) were -1.86 and -0.761, respectively. Besides, the z-score is -0.718 in [7]; -0.426 (inactive) in test [9]; -2.67 (inactive) in test [11]; -0.141 (inactive) in [12]; -0.295 (inactive) in [13]; 0.506 (inactive) in test [14].

On to `CC1CC/C=C\[C@H]2OC34C=CCN(C(C)(C)C)C(=O)[C@H]3N(C(CO)C(C)C)C(=O)[C@@H]4C2C(=O)O1` (stereo not given in full), for which the composite z-score is -0.0256 in test [1]; -0.181 in test [2]; 0.102 in test [3]; -1.26 in test [4]; 0.276 in test [5]; 0.365 in [6]. Besides, the composite z-score with Lefty1 was 0.659; in [8] it was -0.324; in [10], 0.0295; in test [15], -0.324; in test [16], -0.128; in the test with Torsin-1A (Homo sapiens) [17], 0.0733. Further, the results for the composite z-score (in the test with Torsin-1A (Homo sapiens) [18]; in test [19]) were 0.931 and 0.774, respectively. In addition, the z-score in test [7] was -0.428; in [9] it was -0.0671 (inactive); in [11], 0.0336 (inactive); in test [12], 1.4 (inactive); in [13], -0.354 (inactive); in test [14], 0.46 (inactive).

As for `CCN(CC)c1ccc(N2CC=CC34O[C@@H]5C=CCCOC(=O)C5[C@H]3C(=O)N(CCO)[C@@H]4C2=O)cc1` (stereo not given in full), the composite z-score in [1] was -0.827; in test [2] it was -1.74; in test [3] it was -0.491; in [4] it was -1.21; in test [5], -0.722; in [6], -1.01. Further, the composite z-score in the test on Lefty1 was -1; in test [8] it was -0.553; in test [10] it was -0.546; in [15], -1.02; in test [16], -0.163; with Torsin-1A (Homo sapiens) [17] it was -0.894. Besides, the composite z-score with Torsin-1A (Homo sapiens) [18] was -1.42; in test [19] it was -0.0352. Further, the z-score in test [7] was 0.108; in [9], -0.643 (inactive); in test [11] it was -0.055 (inactive); in [12], -0.167 (inactive); in test [13] it was 0.191 (inactive); in test [14] it was 0.0371 (inactive).

On to `CN1C(=O)C2C(C1=O)C1C=C(CCCO)C2C(C2CC2)N1Cc1cc2c(cc1Br)OCO2` (stereo not given), for which the composite z-score in test [1] is 2.92; in test [2], 0.788; in [3], 0.481; in test [4] it was 0.919; in test [5], 0.4; in test [6], 0.0867. The composite z-score with Lefty1 was found to be 0.317; in [8], 0.555; in [10], 0.0949; in test [15] it was 0.838; in [16], 0.0569; with Torsin-1A (Homo sapiens) [17], 1.2. In addition, the figures for the composite z-score (with Torsin-1A (Homo sapiens) [18]; in [19]) were 1.5 and 0.265, respectively. Moreover, the z-score in test [7] is -0.401; in test [9], -0.0255 (inactive); in [11], -1.57 (inactive); in test [12], -0.0766 (inactive); in test [13], 1.26 (inactive); in test [14], 2.6 (inactive).
